Reference: PubChem BioAssay (NCATS)
Records with an inconclusive call do not appear. A call without a number means that no potency is given here. Calls of active or inactive are those of the source. Calls follow the shape of the dose curve; as a rule, active = well fitted inhibition curve with a large enough effect; inconclusive = small, poorly fitted or top-dose-only effect; inactive = flat fitted curve, though single readings scatter.
Potency is read from the fitted curve at half-maximal effect.

Each molecule was assayed against Lysine-specific demethylase 5B (Homo sapiens) (UniProt Q9UGL1) (assay: Optimization screen for KDM5B Histone Demethylases FDH coupled qHTS against the LOPAC library (AID 1347166)). Conditions: KDM5B demethylation, FDH-coupled NADH fluorescence (FDH is formaldehyde dehydrogenase); series mostly up to 57.5 µM.
Lysine-specific demethylase 5B (Homo sapiens), sequence (Q9UGL1 whole entry, looked up): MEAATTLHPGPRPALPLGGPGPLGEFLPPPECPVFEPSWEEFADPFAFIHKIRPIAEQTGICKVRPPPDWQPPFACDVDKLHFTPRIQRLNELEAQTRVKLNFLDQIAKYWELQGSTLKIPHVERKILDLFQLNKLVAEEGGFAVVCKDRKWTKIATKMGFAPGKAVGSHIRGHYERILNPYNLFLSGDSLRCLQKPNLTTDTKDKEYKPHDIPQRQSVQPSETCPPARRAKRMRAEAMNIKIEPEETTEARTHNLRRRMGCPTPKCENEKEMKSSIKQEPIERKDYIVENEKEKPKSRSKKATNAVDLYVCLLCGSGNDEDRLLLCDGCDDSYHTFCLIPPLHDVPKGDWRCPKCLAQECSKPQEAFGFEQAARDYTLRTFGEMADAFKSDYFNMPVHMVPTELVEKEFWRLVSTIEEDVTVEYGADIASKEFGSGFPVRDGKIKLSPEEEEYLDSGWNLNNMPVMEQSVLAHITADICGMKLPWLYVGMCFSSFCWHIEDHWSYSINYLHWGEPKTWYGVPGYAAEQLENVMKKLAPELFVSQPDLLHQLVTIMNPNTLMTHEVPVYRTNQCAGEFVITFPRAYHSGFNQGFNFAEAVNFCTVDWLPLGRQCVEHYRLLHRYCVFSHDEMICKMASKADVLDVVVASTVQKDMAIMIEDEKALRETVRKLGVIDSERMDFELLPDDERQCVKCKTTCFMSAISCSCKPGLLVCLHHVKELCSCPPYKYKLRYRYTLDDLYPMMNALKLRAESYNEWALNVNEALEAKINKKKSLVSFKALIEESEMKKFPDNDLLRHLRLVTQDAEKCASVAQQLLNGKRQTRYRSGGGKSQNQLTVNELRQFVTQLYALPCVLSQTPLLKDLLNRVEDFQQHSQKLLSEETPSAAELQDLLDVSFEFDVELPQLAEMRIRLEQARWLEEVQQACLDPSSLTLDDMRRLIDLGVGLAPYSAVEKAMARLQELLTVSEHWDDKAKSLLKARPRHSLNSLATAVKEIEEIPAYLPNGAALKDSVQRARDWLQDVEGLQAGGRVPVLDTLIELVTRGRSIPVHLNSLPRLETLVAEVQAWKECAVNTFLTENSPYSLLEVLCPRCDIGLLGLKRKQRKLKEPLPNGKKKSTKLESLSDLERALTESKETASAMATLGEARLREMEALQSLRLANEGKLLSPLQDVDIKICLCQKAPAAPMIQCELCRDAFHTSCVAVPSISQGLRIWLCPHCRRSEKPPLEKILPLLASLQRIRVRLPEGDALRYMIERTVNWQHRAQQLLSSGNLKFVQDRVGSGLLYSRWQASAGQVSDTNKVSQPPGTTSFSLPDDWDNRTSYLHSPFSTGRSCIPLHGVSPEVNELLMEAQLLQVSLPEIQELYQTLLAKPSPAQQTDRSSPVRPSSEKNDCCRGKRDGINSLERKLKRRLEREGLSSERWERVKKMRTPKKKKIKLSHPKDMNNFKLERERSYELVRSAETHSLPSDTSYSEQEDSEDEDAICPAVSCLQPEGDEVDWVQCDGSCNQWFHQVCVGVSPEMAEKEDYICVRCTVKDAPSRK
Source text: Assay Submitter (PI): Qin Yan, Ph.D. (Yale University) and Xiaodong Cheng, Ph.D. (MD Anderson)
This project was funded as part of the NCI NEXT Program and Chemical Biology Consortium (CBC)
The histone demethylases, KDM5A and KDM5B catalyze the demethylation of lysine 4 on histone H3 (H3K4me3/2). They
are overexpressed in a variety of cancers and have been implicated in cancer cell growth, metastasis, drug resistance, and tumor growth. KDM5A is amplified and overexpressed in breast and gastric cancer; and is translocated in leukemia. While KDM5B is highly expressed in human mammary tumors and breast cancer cell lines, but not in normal adult breast tissue. Moreover, knockdown of KDM5B leads to upregulation of tumor suppressor genes, including BRCA1. The goal of this project is to employ qHTS to identify selective small molecule inhibitors of KDM5A/B demethylase activity to better understand the role of KDM5 in cancer and to develop novel therapies.
We employed an FDH-coupled assay previously reported by Sakurai et al. to monitor in vitro KDM5 demethylase activity. Compounds showing dose response inhibition are re-acquired, validated, and tested for non-specific interference with the formaldehyde dehydrogenase (FDH) counterscreen. True inhibitors are validated using an AlphaLisa secondary screen, which employs an H3K4(me2-1)-specific antibody to monitor demethylation of a biotin-tagged H3K4(me3) peptide substrate. Inhibitors are profiled against KDM4A and KDM6A AlphaLisa counterscreens to determine level of demethylase specificity; and against the TruHits counterscreen to eliminate non-specific inhibitory activity on the AlphaLISA detection method. Selective inhibitors identified from the primary and secondary screening are tested in cells using immunofluorescence to monitor global H3K4 tri-methylation as a measure of KDM5A/B inhibition. This assay is run against the NCGC Lopac collection of about 1,200 compounds to evaluate its amenability to quantitative High Throughput Screening (qHTS) platform.
Early Translation Branch (ETB)
National Center for Advancing Translational Sciences (NCATS), Rockville, MD
National Institute of Health (NIH), Bethesda, Maryland
[1] Sakurai, M et al. A miniaturized screen for inhibitors of Jumonji histone demethylases. Mol Biosyst. 2010 Feb;6(2):357-64. doi: 10.1039/b912993f. Epub 2009 Oct 8.
1536-well Black, solid bottom, medium binding assay plate is purchased from Greiner Bio-one. The enzymes (KDM5B) and substrate (H3K4me3/2) are provided by the principal investigators. The buffer for this assay is composed of 50mM HEPES at pH 7.5 with 0.01% Tween-20.
FDH coupled qHTS protocol:
Three microliter enzyme mix (buffer + 200nM KDM5BDeltaAP final concentration) is dispensed into the assay plate using the BioRAPTR Flying Reagent Dispenser (FRD; Beckton-Dickenson). Compound (at various final concentration) and control solution is pin transferred to the assay plate using the Kalypsys 1536-pin tool apparatus. The assay plate is incubated for 10 min at room temperature followed by addition of 1uL substrate mix (buffer + 100uM ascorbic acid, 50uM ferrous ammonium sulfate, 12.5uM H3K4Me3, 25uM a-ketoglutarate, 0.25 mM NAD+, 0.25 U/mL formaldehyde dehydrogenase using the FRD yielding a total reaction volume of 4 uL. Initial fluorescence (Read1) is detected using the PerkinElmer ViewLux plate reader equipped with 340 nm excitation and 450 nm emission filters. The final fluorescence (Read2) signal is obtained after 30 min of room temperature incubation. Delta RFU is calculated (Read2 - Read1) and is used to generated dose response curves
For `CC(C)(Oc1ccc(CCNC(=O)c2ccc(Cl)cc2)cc1)C(=O)O`, the Potency was “inactive”.
With `CCOC(=O)C1=C(C)NC(C)=C(C(=O)OC)C1c1cccc([N+](=O)[O-])c1` (stereo not given) the Potency was “inactive”.
With `c1cc(CN2CCCCC2)cc(OCCCNc2nc3ccccc3s2)c1` the Potency was “inactive”.
For `CCNC(=O)N1CCN(CCCC(c2ccc(F)cc2)c2ccc(F)cc2)CC1`, the Potency was “inactive”.
With `CSc1ccc(C(=O)c2[nH]c(=O)[nH]c2C)cc1` the Potency was “inactive”.
In the case of `C[N+](C)(C)CCCCCCCCCC[N+](C)(C)C`, the Potency is reported as “inactive”.
In the case of `c1ccc2c(c1)CCCC2C1=NCCN1` (stereo not given), the Potency is reported as “inactive”.
`CCCCNc1ccc(C(=O)OCCN(C)C)cc1` was tested, and the Potency was “inactive”.
In the case of `CCCCNc1c(C(=O)OCC)c(C)nc2c1cnn2CC`, the Potency is reported as “inactive”.
For `NS(=O)(=O)c1cc2c(cc1Cl)NC(C1CC3C=CC1C3)NS2(=O)=O` (stereo not given), the Potency was “inactive”.
`Cc1cccc(C)c1NC(=O)C(C)N` (stereo not given) was tested, and the Potency was “inactive”.
In the case of `Cc1scc2c1N(C(=O)CN1CCN(C)CC1)c1ccccc1NC2=O`, the Potency is reported as “inactive”.
For `C[C@@H](O)[C@H]1C(=O)N2C(C(=O)O)=C(SCCN=CN)C[C@H]12`, the Potency was “inactive”.
`CCN1CCc2nc(N)oc2CC1` was tested, and the Potency was “inactive”.
In the case of `NC(N)=N/N=C/c1c(Cl)cccc1Cl`, the Potency is reported as “inactive”.
In the case of `CC(C)(C)NCC(O)c1cc(O)cc(O)c1` (stereo not given), the Potency is reported as “inactive”.
`C[C@H](CS)C(=O)N1CCC[C@H]1C(=O)O` was tested, and the Potency was “inactive”.
For `CC(=O)[C@]1(O)Cc2c(O)c3c(c(O)c2[C@@H](O[C@H]2C[C@H](N)[C@H](O)[C@H](C)O2)C1)C(=O)c1ccccc1C3=O`, the Potency was “inactive”.
With `CO[C@@]1(NC(=O)CSCC#N)C(=O)N2C(C(=O)O)=C(CSc3nnnn3C)CS[C@@H]21` the Potency was “inactive”.
With `Nc1nc(N)c2nc(-c3ccccc3)c(N)nc2n1` the Potency was 39.8 µM (active).
For `NC(=O)N1c2ccccc2C=Cc2ccccc21`, the Potency was “inactive”.
For `COCC(=O)O[C@]1(CCN(C)CCCc2nc3ccccc3[nH]2)CCc2cc(F)ccc2[C@@H]1C(C)C`, the Potency was “inactive”.
In the case of `C=CCc1ccccc1OCC(O)CNC(C)C` (stereo not given), the Potency is reported as “inactive”.
With `NC1=NCC2c3ccccc3Cc3ccccc3N12` (stereo not given) the Potency was “inactive”.
For `Cc1nnc(SCC2=C(C(=O)O)N3C(=O)[C@@H](NC(=O)Cn4cnnn4)[C@H]3SC2)s1`, the Potency was “inactive”.
`C#CCN(C)CCCOc1ccc(Cl)cc1Cl` was tested, and the Potency was “inactive”.
For `Cc1ccc(/C(=C\CN2CCCC2)c2ccccn2)cc1`, the Potency was “inactive”.
In the case of `CN=C(NC#N)NCCSCc1nc[nH]c1C`, the Potency is reported as “inactive”.
For `FC(F)(F)c1ccccc1-n1ccnc1`, the Potency was “inactive”.
In the case of `C(=C\c1ccccc1)/CN1CCN(C(c2ccccc2)c2ccccc2)CC1`, the Potency is reported as “inactive”.
For `CCCN1C[C@H](CSC)C[C@@H]2c3cccc4[nH]cc(c34)C[C@H]21`, the Potency was “inactive”.
For `CN(C)CCCN1c2ccccc2Sc2ccccc21`, the Potency was “inactive”.
With `CC(=O)OCC1=C(C(=O)O)N2C(=O)[C@@H](NC(=O)Cc3cccs3)[C@H]2SC1` the Potency was “inactive”.
For `N[C@@H](COP(=O)(O)O)C(=O)O`, the Potency was “inactive”.
In the case of `C[C@]12CCC(=O)C=C1CC[C@@H]1[C@@H]2C(=O)C[C@@]2(C)[C@H]1CC[C@]2(O)C(=O)CO`, the Potency is reported as “inactive”.
In the case of `CCO/C([O-])=N/c1c[n+](N2CCOCC2)no1`, the Potency is reported as “inactive”.
For `COc1ccc(CN(CCN(C)C)c2ccccn2)cc1`, the Potency was “inactive”.
For `NC(=O)c1ncn([C@@H]2O[C@H](CO)[C@@H](O)[C@H]2O)c1O`, the Potency was “inactive”.
With `CCN(CC)CCCN(c1ccccc1)C1Cc2ccccc2C1` the Potency was “inactive”.
In the case of `NC(=O)c1cn(Cc2c(F)cccc2F)nn1`, the Potency is reported as “inactive”.
